Hit rate of the full screen: of about 300,000 compounds, about 1,700 (0.57%) were called active. Another 2% or so got no clear call; they are omitted. For the sample, actives were picked, then their nearest neighbours and some compounds at random. Values without a mark were called inactive.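 The calls were made as follows: active = growth inhibition above about 58% in most replicates (limit read from the data, passing the limit was not always enough); inconclusive = exactly half the replicates above a set limit; inactive = most replicates below a set limit.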
Assay: C. albicans growth inhibition with fluconazole, primary screen, CaCi-2 strain, Alamar Blue fluorescence (AID 1979);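 also: all wells also contain fluconazole at 8 µg/ml as a sub-toxic cotreatment; 0% = median of DMSO wells and 100% = median of geldanamycin control wells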
Settings: C. albicans CaCi-2 (fluconazole-resistant clinical isolate) + fluconazole, 48 h, active compounds read high, concentration not given here

With `Cc1cccc(COc2ccccc2/C=N/Nc2ccc([N+](=O)[O-])cc2)c1` as the compound, how does the growth inhibition read?
Its growth inhibition is 91.8% (active).

Which growth inhibition does the source give for `O=C(N/N=C/c1ccc(O)c2ccccc12)c1cccnc1` here?
The growth inhibition was 11.5%.

For `CC1CCCN(S(=O)(=O)c2ccc(C(=O)Nc3nnc(-c4ccncc4)o3)cc2)C1` (centres undefined), which growth inhibition is on record?
The growth inhibition was 18.1%.

With `Cc1ccc(NNC(=O)c2cccs2)cc1Cl` as the compound, how does the growth inhibition read?
The growth inhibition was 94.7% (active).

For `Cc1cccc(NS(=O)(=O)c2ccc(C(=O)NCC(C)(C)N3CCOCC3)cc2)c1C`, which growth inhibition is on record?
Its growth inhibition is -3.65%.

With `N[C@@H](Cc1ccccc1)C(=O)N1CCC(C(=O)NCC(=O)Nc2ccc(F)cc2)CC1` as the compound, how does the growth inhibition read?
Its growth inhibition is -10.4%.

For `CSCc1nnc(NC(=O)c2ccc(S(=O)(=O)N3CCCCC3C)cc2)o1` (centres undefined), which growth inhibition is on record?
Its growth inhibition is 8.82%.

With `CCOC(=O)N1CCN(C(=O)c2ccc(S(=O)(=O)Nc3cccc(C(F)(F)F)c3)cc2)CC1` as the compound, how does the growth inhibition read?
Its growth inhibition is -2.84%.

For `Cc1ccc(NC(=O)COc2coc(CN3CCc4ccccc4C3)cc2=O)cc1Cl`, which growth inhibition is on record?
The growth inhibition was -1.39%.

With `CCNS(=O)(=O)c1ccc(NC(=O)Nc2cccc(C(F)(F)F)c2)cc1` as the compound, how does the growth inhibition read?
Its growth inhibition is -8.1%.

Which growth inhibition does the source give for `Cc1ccc(CC(=O)N(C)CC(=O)N(CC(C)C)c2c(N)n(CC(C)C)c(=O)[nH]c2=O)cc1C` here?
Its growth inhibition is 1.58%.

For `Cc1ccc(Nc2nc(CSc3nnc(-c4ccncc4)n3-c3ccccc3C)cs2)cc1`, which growth inhibition is on record?
The growth inhibition was 113% (active).

For `CS(=O)(=O)c1ccc(Cl)c(NC(=O)COC(=O)c2cccc(S(=O)(=O)N3CCCC3)c2)c1`, which growth inhibition is on record?
The growth inhibition was -1.03%.

For `O=c1c(-c2cccc(Cl)c2)c[nH]n1-c1ccccc1`, which growth inhibition is on record?
Its growth inhibition is 0.955%.

With `CN(C)CCNC(=O)c1[nH]nc2c1CCc1ccccc1-2` as the compound, how does the growth inhibition read?
Its growth inhibition is -8.27%.

Which growth inhibition does the source give for `COc1ccc(NC(=O)CSc2nc(C)cs2)cc1` here?
Its growth inhibition is 106% (active).

For `O=C(N/N=C/c1ccc(O)cc1)/C(=C/c1ccc([N+](=O)[O-])cc1)NC(=O)c1ccccc1`, which growth inhibition is on record?
Its growth inhibition is 1.1%.

With `O=C(CCc1ccccc1)NNC(=O)c1ccc(Br)cc1` as the compound, how does the growth inhibition read?
The growth inhibition was 5.83%.

For `COCCOC(=O)C1=C(C)NC(=O)NC1c1cc2c(cc1Br)OCO2` (centres undefined), which growth inhibition is on record?
The growth inhibition was -1.28%.

Which growth inhibition does the source give for `Cc1cc(NC(=O)C(C)SCC(=O)Nc2ccccc2N2CCCCC2)no1` (centres undefined) here?
The growth inhibition was 1.22%.

For `CCc1nnc(NC(=O)CSc2nc(SC)ns2)s1`, which growth inhibition is on record?
Its growth inhibition is 81.2% (active).

For `CCC1(c2ccccc2)NC(=O)N(CC(=O)Nc2ccccc2C(=O)NC2CCCC2)C1=O` (centres undefined), which growth inhibition is on record?
Its growth inhibition is 2.41%.

For `COc1ccc(C(=O)NC(=S)NNC(=O)c2c(-c3ccccc3)noc2C)cc1`, which growth inhibition is on record?
The growth inhibition was 32.7%.

For `CC(=O)Nc1ccc(NC(=O)CSc2nnnn2C2CCCCC2)cc1`, which growth inhibition is on record?
The growth inhibition was -2.4%.

For `Cc1ccc(OCCC(=O)OCC(=O)N2c3ccccc3NC(=O)C2(C)C)cc1`, which growth inhibition is on record?
Its growth inhibition is -5.48%.

For `Cc1cccc(N(Cc2ccccc2)C(=O)c2cc(S(=O)(=O)N3CCOCC3)ccc2F)c1`, which growth inhibition is on record?
Its growth inhibition is -1.4%.

With `CCOc1ccc(S(=O)(=O)NCCC(=O)NCC(C)(C)N2CCOCC2)cc1` as the compound, how does the growth inhibition read?
The growth inhibition was -1.97%.

With `CC12CCC(C(=O)N(NC(=O)c3ccccc3O)C1=O)C2(C)C` (centres undefined) as the compound, how does the growth inhibition read?
The growth inhibition was 107% (active).

Which growth inhibition does the source give for `COc1cccc(/C=N/NC(=O)c2[nH]nc3c2CCc2ccccc2-3)c1O` here?
The growth inhibition was 89.9% (active).

With `C/C(=N\NC(=O)CC(C)C)c1c(C(F)(F)F)[nH]n(-c2nc3ccccc3s2)c1=O` as the compound, how does the growth inhibition read?
The growth inhibition was 8.15%.

With `CCn1c(=O)c([N+](=O)[O-])c(NCc2ccc3c(c2)OCO3)c2ccccc21` as the compound, how does the growth inhibition read?
Its growth inhibition is 18.7%.

For `NC1=NC(c2ccc([N+](=O)[O-])cc2)N(c2ccc(F)cc2)C(N)=N1` (centres undefined), which growth inhibition is on record?
Its growth inhibition is -2.27%.

Which growth inhibition does the source give for `CC(C)Oc1ccc(CCC(=O)NNC(=S)NCc2ccccc2)cc1` here?
The growth inhibition was 1.53%.

For `O=C(COc1ccc2c3c(c(=O)oc2c1)CCC3)NC1CCCCC1`, which growth inhibition is on record?
Its growth inhibition is 13.6%.

With `Cc1ccc(/C=N/NC(=O)C2=NNC(c3ccccc3)(c3ccccc3)C2)c(O)c1` as the compound, how does the growth inhibition read?
Its growth inhibition is 102% (active).

With `CSCCC(NS(=O)(=O)c1ccc(C)cc1)C(=O)NCCc1c[nH]c2ccccc12` (centres undefined) as the compound, how does the growth inhibition read?
Its growth inhibition is -6.21%.

Which growth inhibition does the source give for `CC(=O)N1CCN(C(=O)c2cc(-c3ccc(Cl)s3)nc3ccccc23)CC1` here?
Its growth inhibition is 11.4%.

Which growth inhibition does the source give for `COc1ccc(OC)c(NC(=O)CSc2nc(-c3ccccc3)cc(=O)[nH]2)c1` here?
Its growth inhibition is 55%.

Which growth inhibition does the source give for `O=S(=O)(NCCS(=O)(=O)N1CCN(c2ccccc2)CC1)c1ccc(F)cc1` here?
The growth inhibition was 0.355%.

Which growth inhibition does the source give for `COc1ccc(C)cc1Nc1nc(-c2c(C)[nH]c3ccccc23)cs1` here?
Its growth inhibition is 0.619%.

Which growth inhibition does the source give for `O=C(c1cn2ccccc2n1)N1CCc2c([nH]c3ccccc23)C1c1ccccn1` (centres undefined) here?
Its growth inhibition is -2.25%.

For `CCOc1ccc(-n2c(O)c(/C=N/c3ccnn3Cc3ccncc3)c3ccccc3c2=O)cc1`, which growth inhibition is on record?
The growth inhibition was 15.4%.

With `CCCCN(C(=O)CSCC(=O)Nc1ccc(OC)cc1)c1c(N)n(CCC)c(=O)[nH]c1=O` as the compound, how does the growth inhibition read?
The growth inhibition was -2.57%.

With `NC(N)=N/N=C/c1ccc(OCc2ccc(Cl)cc2Cl)cc1` as the compound, how does the growth inhibition read?
The growth inhibition was 123% (active).

With `CC1CN(S(=O)(=O)c2ccccc2)C(C)CN1S(=O)(=O)c1ccccc1` (centres undefined) as the compound, how does the growth inhibition read?
Its growth inhibition is 3.32%.

Which growth inhibition does the source give for `COc1ccc(C(=O)NNC(=S)NC(=O)c2ccccc2)cc1` here?
The growth inhibition was 96.8% (active).

Which growth inhibition does the source give for `CC1CCCCN1S(=O)(=O)c1ccc(C(=O)Nc2nnc(-c3cccs3)o2)cc1` (centres undefined) here?
Its growth inhibition is 95.4% (active).

With `C[C@@H]1O[C@@H](OC[C@H]2O[C@@H](Oc3c(-c4ccc(O)cc4)oc4cc(O)cc(O)c4c3=O)[C@H](O)[C@@H](O)[C@@H]2O)[C@H](O)[C@H](O)[C@H]1O` as the compound, how does the growth inhibition read?
The growth inhibition was 1.9%.

Which growth inhibition does the source give for `CCN(CC(=O)Nc1cc(Cl)ccc1C)C(=O)CSCc1ccc(C)cc1` here?
The growth inhibition was -5.77%.

Which growth inhibition does the source give for `Cc1ccc(SCC(=O)Nc2nncs2)cc1` here?
Its growth inhibition is -2.98%.

With `Cc1ccc(SCc2c(C(=O)N/N=C/c3cccnc3)nnn2-c2nonc2N)cc1` as the compound, how does the growth inhibition read?
Its growth inhibition is 19.8%.

Which growth inhibition does the source give for `Cc1oc2c(F)c(F)c(F)c(F)c2c1S(=O)(=O)Nc1cccc(C(F)(F)F)c1` here?
The growth inhibition was 84.7% (active).

For `Brc1cnc2ccccc2c1N1CCCCC1`, which growth inhibition is on record?
Its growth inhibition is 0.784%.

Which growth inhibition does the source give for `COc1cc(/C=C(\C#N)c2nc3ccccc3[nH]2)ccc1O` here?
Its growth inhibition is 76.5% (active).

Which growth inhibition does the source give for `O=C1CCCN1C(=O)COc1ccc([N+](=O)[O-])cc1` here?
The growth inhibition was 4.3%.

For `Oc1ccc(CN2CCN(c3ncccn3)CC2)cc1`, which growth inhibition is on record?
Its growth inhibition is -5.62%.

Which growth inhibition does the source give for `COc1cc(/C=C/C(=O)O)cc(S(=O)(=O)Nc2ccccc2C(=O)NCCc2ccccc2)c1OC` here?
Its growth inhibition is -0.0595%.

For `CCOC(=O)C1=C(c2ccccc2)NC(=O)NC1c1cc(OC)c(OC)cc1OC` (centres undefined), which growth inhibition is on record?
Its growth inhibition is 111% (active).

With `Cc1ccc(-n2nc3ccc(NC(=O)/C=C/c4ccco4)cc3n2)cc1C` as the compound, how does the growth inhibition read?
Its growth inhibition is 20%.

Source: PubChem BioAssay AID1979 (Broad Institute, 2009)
